Read-out in experiment [1]: Tumor necrosis factor (Homo sapiens) (UniProt P01375)
Kind of experiment: BSK_BT_xTNFa: BioMAP Diversity Plus: BT Assay for Tumor necrosis factor alpha (TNF-alpha) Biomarker Activity (AID 2284230). To be noted: primary human B cells with PBMC. In outline: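 B cells with PBMC in co-culture, dosed and sampled at 24 h; secreted TNF-alpha measured by Luminex xMAP bead assay. Activity fitted in the gain direction against DMSO as negative control and baseline.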

Read-out in experiment [2]: Vascular cell adhesion molecule 1 (VCAM1), VCAM1 (gene 7412)
In words: BSK_MyoF_VCAM1: BioMAP Diversity Plus: MyoF Assay for Vascular cell adhesion molecule 1 (VCAM1) Biomarker Activity (AID 2284231). The settings on record: primary human lung fibroblasts. In short, it runs like this: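 Primary human lung fibroblasts were dosed with test chemical for 24 h, then cell-surface VCAM-1 was measured by ELISA. Activity was fitted in the positive direction against DMSO as negative control and baseline.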

Read-out in experiment [3]: Collagen I, COL1A1 (gene 1277)
In words: BSK_MyoF_CollagenI: BioMAP Diversity Plus: MyoF Assay for Collagen I Biomarker Activity (AID 2284238). To be noted: primary human lung fibroblasts. In outline:
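Human lung fibroblasts were exposed to test chemical for 24 h, then Collagen I was quantified by ELISA. Activity was fitted in the increasing direction against DMSO as the negative control and baseline.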

Read-out in experiment [4]: Interleukin 17F (IL17F), IL17F (gene 112744)
Kind of experiment: BSK_BT_xIL17F: BioMAP Diversity Plus: BT Assay for Interleukin 17F (IL17F) Biomarker Activity (AID 2284243). To be noted: primary human B cells with PBMC. In short, it runs like this: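 B cell/PBMC co-culture (human primary), 24 h compound exposure; sIL-17F by Luminex xMAP; gain-of-signal fit vs DMSO baseline.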

Read-out in experiment [5]: Actin alpha 1 (ACTA1), ACTA1 (gene 58)
Kind of experiment: BSK_MyoF_ACTA1: BioMAP Diversity Plus: MyoF Assay for Actin alpha 1 (ACTA1) Biomarker Activity (AID 2284244). The settings on record: primary human lung fibroblasts. In short, it runs like this:
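ELISA read-out of a-SMA in primary human lung fibroblast cultures, 24 h post-dosing. Activity scored in the positive direction versus DMSO baseline.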

Read-out in experiment [6]: Basic fibroblast growth factor (bFGF), FGF2 (gene 2247)
In words: BSK_MyoF_bFGF: BioMAP Diversity Plus: MyoF Assay for Basic fibroblast growth factor (bFGF) Biomarker Activity (AID 2284246). The settings on record: primary human lung fibroblasts. In short, it runs like this:
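Primary human lung fibroblast culture, 24 h compound exposure; ELISA read-out of bFGF. Positive-direction fit vs DMSO baseline. Cytotoxicity: SRB stain (0.1% SRB, 10% TCA fixation, 560 nm) in parallel wells.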

Read-out in experiment [7]: Interleukin-8 (IL8), CXCL8 (gene 3576)
In words: BSK_MyoF_IL8: BioMAP Diversity Plus: MyoF Assay for Interleukin-8 (IL8) Biomarker Activity (AID 2284261). To be noted: primary human lung fibroblasts. In outline:
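ELISA read-out of IL-8 from primary human lung fibroblasts, 24 h post-dose; positive-direction curve fitting relative to DMSO vehicle baseline.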

Experiment [8] can be described thus: BSK_MyoF_SRB: Viability Assessment in the BioMAP Diversity Plus: MyoF Assay (AID 2284267).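 Note: total protein by SRB absorbance in parallel cultures as cytotoxicity measure; cells assessed 24 h after compound addition.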 The settings on record: primary human lung fibroblasts. In short, it runs like this:
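Lung fibroblast cultures, 24 h post-dose; fix 10% TCA, stain 0.1% SRB, read 560 nm. Signal = total protein as cytotoxicity measure; fitted relative to DMSO negative control.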

For experiment [9], the target named is human RAR-related Orphan Receptor gamma (RORg), RORC (gene 6097) (UniProt P51449). In words: ATG_RORg_TRANS: Attagene TRANS-FACTORIAL HepG2 Assay for human RAR-related Orphan Receptor gamma (RORg) (AID 2283011; active = hit-call score of the fitted dose curve at least 0.9, where 1 is the maximum). In outline:
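Readout: reporter transcript induction (RT-PCR, fluorescent primer extension, capillary electrophoresis) after 24 h compound exposure of transiently transfected HepG2 cells carrying a RORg-Gal4 chimera and GAL4-UAS reporters; DMSO served as baseline, with increasing signal fitted.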

Experiment [10] has as its target human Phosphodiesterase 10 (PDE10), PDE10A (gene 10846) (UniProt Q9Y233). Kind of experiment: NVS_ENZ_hPDE10: NovaScreen (NVS) Enzymatic Assay for human Phosphodiesterase 10 (PDE10) (AID 2283195; active = hit-call score of the fitted dose curve at least 0.9, where 1 is the maximum). In short, it runs like this:
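Biochemical single-readout PDE10A assay, cell-free, extracted protein. Compounds first screened at 25 uM in duplicate, hits then titrated to 50 uM max. Activity measured after 1 h; loss-of-signal fitted against DMSO negative control.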

Experiment [11] can be described thus: CCTE_Deisenroth_AIME_384WELL_CTox_Inactive: Cytotoxicity Assessment (CTOX) in CCTE's 384-well Estrogen Receptor Transactivation Assay without AIME metabolic competence (metabolism negative), Deisenroth Lab (AID 2284039; active = hit-call score of the fitted dose curve at least 0.9, where 1 is the maximum;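 note: cell viability via live-cell protease substrate cleaved to fluorescent probe; cells exposed 24 h to medium preincubated 2 h with alginate-water beads without S9; loss of fluorescence signal means loss of viability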). In short, it runs like this:
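VM7Luc4E2 cells, metabolism-negative arm: test chemicals (0.002–200 uM, 10 points) pre-incubated 2 h with alginate-water microspheres, then medium transferred to cells for 24 h. Viability read as protease-substrate cleavage to fluorescent probe; loss-of-signal, bidirectional fitting.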

Experiment [12] has as its system Thyroperoxidase (TPO), gene 54314. Kind of experiment: CCTE_Simmons_AUR_rTPO: CCTE's Amplex UltraRed Assay for Thyroperoxidase (TPO) Inhibition, Simmons Lab (AID 2283662; active = hit-call score of the fitted dose curve at least 0.9, where 1 is the maximum;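 note: potency for loss of signal meaning inhibition of peroxidase activity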). In short, it runs like this: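 Rat thyroid microsomes (5 ug protein) with 25 uM Amplex UltraRed and 300 uM H2O2 in 200 mM phosphate buffer, 30 min at 37C in dark; fluorescence 544/590 nm. Eight concentrations, 5 nM–87.5 uM final, 0.5% DMSO, triplicate biological replicates.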

The target in experiment [13] is Luciferin 4-monooxygenase (Photinus pyralis) (UniProt P08659). Kind of experiment: CCTE_Simmons_QuantiLum_inhib_2: CCTE's Firefly Luciferase Inhibition Assay, Simmons Lab (AID 2283767; active = hit-call score of the fitted dose curve at least 0.9, where 1 is the maximum;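 for AC50: potency for inhibitors that lower luciferase luminescence relative to DMSO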). In outline: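 Cell-free QuantiLum luciferase, 5 ng/well; compounds 5 nM–87.5 uM final, 8 conc, 0.5% DMSO; 30 min, 37C, dark. Detection reagent (150 uM D-luciferin, 147 uM dATP, CoA, DTT, pH 7.8 final) injected per well, kinetic luminescence. Triplicate biological replicates.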

Experiment [14] has as its target human Retinoic Acid Receptor beta (RARb), RARB (gene 5915) (UniProt P10826). In words: ATG_RARb_TRANS: Attagene TRANS-FACTORIAL HepG2 Assay for human Retinoic Acid Receptor beta (AID 2283004; active = hit-call score of the fitted dose curve at least 0.9, where 1 is the maximum). In short, it runs like this: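 HepG2 cells transiently transfected with multiplexed GAL4-UAS reporter units expressing chimeric NR–Gal4 fusions; 24 h compound exposure. Reporter mRNA quantified by RT-PCR, 6-FAM labelling, HpaI digestion and capillary electrophoresis; gain-of-signal fitted against DMSO baseline.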

The target of experiment [15] is human Retinoic Acid Receptor gamma (RARg), RARG (gene 5916) (UniProt P13631). In words: ATG_RARg_TRANS: Attagene TRANS-FACTORIAL HepG2 Assay for human Retinoic Acid Receptor gamma (RARg) (AID 2283009; active = hit-call score of the fitted dose curve at least 0.9, where 1 is the maximum). In short, it runs like this: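 Readout: reporter transcript levels via RT-PCR, 6-FAM primer-extension labelling, HpaI digestion and capillary electrophoresis. Cells: HepG2 carrying transfected RARg-GAL4 chimera plus UAS reporter set. Dosing 24 h; DMSO negative control.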

The nature of experiment [16]: CEETOX_H295R_MTT_cell_viability: Viability Assessment in the CeeTox HT-H295R MTT Assay (AID 2283718). In short, it runs like this:
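Human H295R adrenal cells, prestimulated 48 h with 10 uM forskolin, were exposed 48 h to chemicals in 0.1% DMSO. Viability was measured in the same wells by MTT (0.5 mg/ml, 4 h, 37 C), absorbance 570/650 nm, as percent of controls.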

A short description of experiment [17]: CCTE_Harrill_HTTr_CellCount_MCF7: CCTE's Cell Proliferation Assessment for the High-Throughput Transcriptomics (HTTr) Platform, Harrill Lab (AID 2284012; active = hit-call score of the fitted dose curve at least 0.9, where 1 is the maximum;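 note: count of Hoechst-stained nuclei per well by high-content imaging in MCF-7 cells; cells exposed to compound for six hours; intended direction is loss of nuclei count meaning fewer cells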). In outline: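 Readout: Hoechst nuclear count by high-content imaging. MCF-7, 8-point dilution series, 6 h exposure. Bidirectional fit vs DMSO baseline.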
Experiment [18] has as its target Retinoic acid receptor alpha (Homo sapiens) (UniProt P10276). Kind of experiment: ATG_RARa_TRANS: Attagene TRANS-FACTORIAL HepG2 Assay for human Retinoic Acid Receptor alpha (RARa) (AID 2283005; active = hit-call score of the fitted dose curve at least 0.9, where 1 is the maximum). In outline: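 HepG2 transiently transfected with multiplex GAL4-UAS reporter units including a human RARa–GAL4 chimera; 24 h compound exposure. Reporter mRNA quantified by RT-PCR, 6-FAM labeling and capillary electrophoresis; gain of signal versus DMSO.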

Experiment [19] is described as follows: CCTE_Simmons_CellTiterGLO_HEK293T: Viability Assessment in CCTE's Assays for Thyroperoxidase (TPO) Inhibition, Simmons Lab (AID 2283665; active = hit-call score of the fitted dose curve at least 0.9, where 1 is the maximum;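 for AC50: cells exposed to compound for 24 h before readout; actives reduce ATP signal below DMSO vehicle meaning cytotoxicity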). In short, it runs like this: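 Luminescent ATP readout (CellTiter-Glo, 20 min at room temperature) after 24 hr exposure of HEK293T cells to 5 nM–87.5 uM final compound; signal loss relative to DMSO vehicle indicated cytotoxicity; dichlone titrated as positive control.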
On the technique in general: ATP-based viability assays read luminescence as a measure of living cells.

Values joined by “and” are separate entries in the source; they are usually repeats but may differ in a detail not shown here. Equal values may be shown once. Records with an inconclusive call do not appear. Active and inactive are the calls of the source. Rule for the calls, unless noted: active = hit-call score of the fitted dose curve at least 0.9, where 1 is the maximum; inactive = score below 0.9.

Sequence of Retinoic acid receptor alpha (Homo sapiens) (P10276 whole entry, looked up, the tested form may be a part): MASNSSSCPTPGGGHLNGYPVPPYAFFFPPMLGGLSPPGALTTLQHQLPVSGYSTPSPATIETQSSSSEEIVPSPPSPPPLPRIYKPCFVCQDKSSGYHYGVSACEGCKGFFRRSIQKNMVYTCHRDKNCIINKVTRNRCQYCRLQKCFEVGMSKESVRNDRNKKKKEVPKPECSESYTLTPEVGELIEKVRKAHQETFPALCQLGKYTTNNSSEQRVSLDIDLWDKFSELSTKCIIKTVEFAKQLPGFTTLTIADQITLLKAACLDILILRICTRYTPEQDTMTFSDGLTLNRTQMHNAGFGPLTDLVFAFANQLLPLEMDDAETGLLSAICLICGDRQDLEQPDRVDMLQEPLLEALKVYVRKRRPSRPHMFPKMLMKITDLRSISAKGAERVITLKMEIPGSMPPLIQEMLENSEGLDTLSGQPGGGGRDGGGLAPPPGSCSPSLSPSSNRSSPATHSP
Sequence of Tumor necrosis factor (Homo sapiens) (P01375 whole entry, looked up): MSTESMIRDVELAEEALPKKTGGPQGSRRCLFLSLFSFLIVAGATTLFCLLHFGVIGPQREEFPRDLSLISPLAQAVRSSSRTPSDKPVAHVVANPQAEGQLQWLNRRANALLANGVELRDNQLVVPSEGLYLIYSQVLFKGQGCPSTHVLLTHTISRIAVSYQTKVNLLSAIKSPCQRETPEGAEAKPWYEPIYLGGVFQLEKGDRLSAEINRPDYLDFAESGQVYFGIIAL
Sequence of human Retinoic Acid Receptor gamma (RARg), RARG (gene 5916) (P13631 whole entry, looked up, the tested form may be a part): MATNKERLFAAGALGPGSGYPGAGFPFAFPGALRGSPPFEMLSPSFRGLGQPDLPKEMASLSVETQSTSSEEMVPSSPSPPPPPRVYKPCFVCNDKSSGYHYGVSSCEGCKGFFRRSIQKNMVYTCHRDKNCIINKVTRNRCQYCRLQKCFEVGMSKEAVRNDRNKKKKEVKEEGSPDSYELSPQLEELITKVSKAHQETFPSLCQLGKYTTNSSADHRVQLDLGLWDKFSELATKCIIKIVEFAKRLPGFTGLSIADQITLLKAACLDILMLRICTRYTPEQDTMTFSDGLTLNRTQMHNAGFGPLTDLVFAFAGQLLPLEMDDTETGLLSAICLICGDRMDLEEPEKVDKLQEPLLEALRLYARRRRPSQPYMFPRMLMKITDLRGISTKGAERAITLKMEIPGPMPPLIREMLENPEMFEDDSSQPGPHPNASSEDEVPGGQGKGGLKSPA
Sequence of Luciferin 4-monooxygenase (Photinus pyralis) (P08659 whole entry, looked up): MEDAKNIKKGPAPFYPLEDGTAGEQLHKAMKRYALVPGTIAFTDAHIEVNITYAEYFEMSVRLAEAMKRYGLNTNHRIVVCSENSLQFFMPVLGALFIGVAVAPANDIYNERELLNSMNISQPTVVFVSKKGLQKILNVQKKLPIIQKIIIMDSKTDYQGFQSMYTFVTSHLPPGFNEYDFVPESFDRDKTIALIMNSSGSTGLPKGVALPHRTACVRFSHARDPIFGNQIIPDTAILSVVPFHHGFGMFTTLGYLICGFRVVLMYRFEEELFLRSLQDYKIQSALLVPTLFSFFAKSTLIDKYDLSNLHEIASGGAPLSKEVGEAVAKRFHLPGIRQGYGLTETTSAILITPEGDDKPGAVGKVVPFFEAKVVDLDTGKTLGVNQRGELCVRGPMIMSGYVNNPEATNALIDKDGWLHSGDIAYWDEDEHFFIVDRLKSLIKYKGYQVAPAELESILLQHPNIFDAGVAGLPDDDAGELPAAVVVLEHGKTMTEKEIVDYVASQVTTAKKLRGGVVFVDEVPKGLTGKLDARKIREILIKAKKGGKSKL
Sequence of human RAR-related Orphan Receptor gamma (RORg), RORC (gene 6097) (P51449 whole entry, looked up, the tested form may be a part): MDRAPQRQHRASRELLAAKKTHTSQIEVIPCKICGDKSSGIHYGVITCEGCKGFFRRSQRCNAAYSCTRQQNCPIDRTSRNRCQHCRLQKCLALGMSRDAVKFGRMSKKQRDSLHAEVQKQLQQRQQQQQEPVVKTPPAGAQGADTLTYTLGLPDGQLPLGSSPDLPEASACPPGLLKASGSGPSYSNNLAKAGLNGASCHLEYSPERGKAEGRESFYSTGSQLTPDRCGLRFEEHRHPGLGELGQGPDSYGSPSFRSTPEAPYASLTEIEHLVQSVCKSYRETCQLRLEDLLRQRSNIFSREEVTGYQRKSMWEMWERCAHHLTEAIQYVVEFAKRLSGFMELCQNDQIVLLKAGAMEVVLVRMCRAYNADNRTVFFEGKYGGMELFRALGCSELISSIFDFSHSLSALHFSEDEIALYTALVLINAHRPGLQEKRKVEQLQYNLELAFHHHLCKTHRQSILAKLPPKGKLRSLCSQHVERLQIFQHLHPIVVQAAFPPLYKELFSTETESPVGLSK
Sequence of human Retinoic Acid Receptor beta (RARb), RARB (gene 5915) (P10826 whole entry, looked up, the tested form may be a part): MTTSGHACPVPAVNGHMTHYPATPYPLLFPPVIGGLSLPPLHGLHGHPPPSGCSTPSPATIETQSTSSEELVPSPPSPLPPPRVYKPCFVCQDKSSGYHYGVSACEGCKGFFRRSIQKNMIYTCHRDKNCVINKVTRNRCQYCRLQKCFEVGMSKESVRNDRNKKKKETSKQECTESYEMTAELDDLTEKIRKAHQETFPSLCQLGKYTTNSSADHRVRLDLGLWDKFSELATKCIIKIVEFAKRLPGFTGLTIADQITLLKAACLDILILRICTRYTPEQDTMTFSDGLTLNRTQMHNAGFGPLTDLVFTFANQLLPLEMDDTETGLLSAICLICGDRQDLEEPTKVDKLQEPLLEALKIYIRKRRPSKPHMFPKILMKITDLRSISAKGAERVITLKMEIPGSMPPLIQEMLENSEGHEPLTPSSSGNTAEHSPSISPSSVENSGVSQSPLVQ
Sequence of human Phosphodiesterase 10 (PDE10), PDE10A (gene 10846) (Q9Y233 whole entry, looked up): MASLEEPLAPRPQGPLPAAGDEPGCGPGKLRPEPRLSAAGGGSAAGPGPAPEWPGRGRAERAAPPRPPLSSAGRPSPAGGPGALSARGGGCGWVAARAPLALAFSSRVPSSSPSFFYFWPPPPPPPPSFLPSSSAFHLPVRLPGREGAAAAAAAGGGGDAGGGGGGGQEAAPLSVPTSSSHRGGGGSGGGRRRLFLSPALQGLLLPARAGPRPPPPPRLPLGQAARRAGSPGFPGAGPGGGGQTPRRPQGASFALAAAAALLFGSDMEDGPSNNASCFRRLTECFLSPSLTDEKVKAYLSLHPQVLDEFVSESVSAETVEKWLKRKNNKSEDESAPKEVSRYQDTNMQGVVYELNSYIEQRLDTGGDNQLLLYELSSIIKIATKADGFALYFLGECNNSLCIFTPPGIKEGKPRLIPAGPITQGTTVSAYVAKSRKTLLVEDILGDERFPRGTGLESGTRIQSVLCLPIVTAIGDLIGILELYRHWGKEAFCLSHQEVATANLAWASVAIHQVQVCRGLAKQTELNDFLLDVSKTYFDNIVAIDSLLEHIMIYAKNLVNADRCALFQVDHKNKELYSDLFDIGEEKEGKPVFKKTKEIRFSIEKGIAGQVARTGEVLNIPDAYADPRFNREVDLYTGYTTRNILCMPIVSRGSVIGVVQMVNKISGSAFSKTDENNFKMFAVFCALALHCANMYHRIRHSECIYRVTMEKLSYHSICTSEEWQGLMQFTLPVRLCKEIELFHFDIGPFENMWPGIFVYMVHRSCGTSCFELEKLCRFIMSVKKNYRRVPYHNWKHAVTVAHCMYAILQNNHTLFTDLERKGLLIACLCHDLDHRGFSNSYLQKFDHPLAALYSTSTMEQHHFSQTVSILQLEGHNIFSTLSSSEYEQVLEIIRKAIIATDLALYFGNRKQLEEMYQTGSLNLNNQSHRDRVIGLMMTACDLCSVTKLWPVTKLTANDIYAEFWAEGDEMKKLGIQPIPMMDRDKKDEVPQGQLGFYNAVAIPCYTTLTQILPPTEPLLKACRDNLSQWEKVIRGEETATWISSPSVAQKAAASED

`CC1(C)[C@H](C(=O)O[C@H](C#N)c2cccc(Oc3ccccc3)c2)[C@@H]1C=C(Br)Br`: the outcome in [1], in experiment [2], in [3], in experiment [5], in [6] and in [7] was inactive. In experiment [8], the result was inactive. Besides, the AC50 (as a rule, the concentration at which the activity in the assay is half-maximal) in experiment [4] was 28.7 µM (active) and 20 µM (active).

For the compound `O=[N+]([O-])c1ccc(Cl)cc1`, the result in [9], in experiment [10] and in [11] was inactive.

Consider `CCc1cc(C)cc(CC)c1-c1c(OC(=O)C(C)(C)C)n2n(c1=O)CCOCC2`, for which the result in [9], in [1], in [2], in experiment [3], in [4] and in experiment [6] was inactive. In addition, the outcome in [7] and in [8] was inactive. Further, the AC50 in experiment [5] is 20 µM (active).

With `c1ccc(P(c2ccccc2)c2ccccc2)cc1`, the half-maximal activity concentration (AC50) in experiment [12] was 40.2 µM (active). The call in experiment [13] was inactive.

With `Oc1cc(Cl)ccc1Cl`, the result in experiment [14], in experiment [15], in experiment [16], in experiment [17], in experiment [1] and in experiment [2] was inactive. The result in experiment [3], in experiment [4], in [5], in [6], in [7] and in experiment [8] was inactive.

Turning to `O=C(NCNC(=O)NC1C(=O)NC(=O)N1CO)NC1C(=O)NC(=O)N1CO` (stereo not drawn), the call in [18], in experiment [15] and in experiment [9] was inactive.

`CC(C)C(=O)Cl`: the call in experiment [10] was inactive.

Take `COc1ccc(CO)cc1`: the outcome in [9] and in experiment [17] was inactive.

Turning to `S=c1[nH]c2ccccc2[nH]1`, the compound was classed as inactive in [10] and in [19]. Moreover, the half-maximal activity concentration (AC50) in experiment [12] is 0.0688 µM (active); in experiment [13], 2.02 µM (active).

As for `CCOC(=O)NC(=S)Nc1ccccc1NC(=S)NC(=O)OCC`, the outcome in experiment [14], in experiment [13] and in experiment [17] was inactive. Also, the AC50 in experiment [12] was 16 µM (active).

As to `CN(C)N`, the result in [11] was inactive.

Regarding `O=C(CCl)c1ccccc1`, the result in experiment [14], in [18], in experiment [15], in experiment [13] and in experiment [17] was inactive. For the same compound, the AC50 in experiment [12] and in experiment [19] was 43.8 µM (active) throughout.

Turning to `Clc1ccc(-c2ccccc2)cc1`, the result in [10], in experiment [17], in experiment [1], in experiment [2], in experiment [3] and in [4] was inactive. The result in experiment [5], in experiment [6], in [7] and in experiment [8] was inactive.

Consider `C[C@]12CCC(=O)C(O)=C1CC[C@@H]1[C@@H]2CC[C@]2(C)C(=O)CC[C@@H]12`, for which the compound was called inactive in experiment [17].

For `CN(C)CCC#N`, the outcome in experiment [18] and in experiment [15] was inactive.

In the case of `[N-]=[N+]=CC(=O)OC[C@H](N)C(=O)O`, the result in experiment [18] and in experiment [17] was inactive.

For `Nc1ccccc1C(=O)OCCc1ccccc1`, the call in experiment [14] and in experiment [18] was inactive.

Source of the values: PubChem BioAssay (EPA / NIEHS).
